Compound activity deposited in PubChem by National Center for Advancing Translational Sciences (NCATS).
Pf growth 96h – inhibits malaria parasite growth, 96 h. P. falciparum luciferase reporter growth, 96 h. Potency, µM (titrated, usually from 28.7 µM), for the others: at the top dose activity change, negative = inhibition, actives largely listed as inhibitors. AID 504834. 320,000 tested, 6.9% active; also: potency is read from the fitted curve at half-maximal effect; % is scaled to controls: 0 for no effect and ±100 for the full control effect
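Two-generation exposure (96 h) targets delayed-death phenotype. Reporter parasites carrying integrated firefly luciferase, in red cells at 2% hematocrit and 0.05% parasitemia final, kept at 37 C, 5% CO2; luminescence loss indicates inhibition.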
Pf growth 48h – P. falciparum growth inhibition at 48 hours (one generation) | Potency, µM (doses to about 28.7 µM), for inactives: top-dose activity change, negative = inhibition, hits mostly inhibitors | P. falciparum luciferase growth in erythrocytes, 48 h | 310,000 tested, 5.9% active | AID 504832; also: potency is read from the fitted curve at half-maximal effect; % is scaled to controls: 0 for no effect and ±100 for the full control effect
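Luciferase-expressing parasites in RBCs, 2% Hct / 0.1% parasitemia final; RPMI 1640 + 0.5% Albumax; 37 C, 5% CO2, one generation; luminescence read-out, lower signal = inhibition.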
HCV inhibitor – blocks hepatitis C virus; Huh7.5.1 HCVcc-Cre infection, luciferase reporter, 44 h; Potency, µM (series often up to 41.8 µM), for inactives: at the top dose activity change, negative = inhibition, usual class: inhibitors; 340,000 tested, 3.4% active; also: potency is read from the fitted curve at half-maximal effect; % is scaled to controls: 0 for no effect and ±100 for the full control effect
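Compounds are dispensed onto cells plated 4 h earlier at 1,000 per well, with HCVcc-Cre virus (about 0.5 moi) added next. Following 44 h of culture, luminescent signal is measured for 15 sec after 15 min with substrate at room temperature.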
Sm TGR inh – S. mansoni TGR enzyme inhibition. Q962Y6. purified TGR, DTNB reduction, TNB absorbance 405 nm. Potency, µM (titrated, usually from 114 µM), for the others: at the top dose activity change, negative = inhibition, actives largely listed as inhibitors. 360,000 tested, 3% active. AID 485364; also: potency is read from the fitted curve at half-maximal effect; % is scaled to controls: 0 for no effect and ±100 for the full control effect; nearly all actives have a fitted effect of over 60% in size
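Kinetic colorimetric format: TGR-catalysed, NADPH-driven DTNB reduction monitored via TNB absorbance. Enzyme dispensed at 20 nM; compound exposure 15 min at room temperature before reaction start.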
SARS PLP yeast – blocks SARS-CoV papain-like protease in a yeast assay; S. cerevisiae expressing SARS-CoV PLpro, growth rescue; Potency, µM (top dose mostly 32.9 µM), inactives show at the highest dose activity, positive = growth rescue, actives largely listed as activators; 330,000 tested, 0.19% active; calls by dose curve; also: potency is read from the fitted curve at half-maximal effect; 0% is about no effect; nearly all actives have a fitted effect of over 55% in size
HCMV inh – inhibitors of human cytomegalovirus. HFF cells, HCMV-luciferase reporter, 72 h; stronger effect = lower value. activity change, negative = inhibition, % at 57.5 µM. 410,000 tested, 4.5% active. AID 1259415; in the data active = activity change below about -60%; inconclusive = no clear call, values can overlap the other calls; inactive = above about -39%; also: % is scaled to controls: 0 for no effect and ±100 for the full control effect
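Inhibition of viral replication was scored as loss of reporter luminescence in HFFs infected with HCMV-luciferase (MOI 1 PFU/cell) for 72 h; compounds tested at 2 doses, normalized to buffer and Salinomycin controls.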
Active calls of the source: *; u = inconclusive; x = no result given; [ ] = dose if it differs, or a comment. In the library only some 15% were active in any assay of this set; here they are far more common. Unless noted, calls follow the shape of the dose curve; as a rule, active = well fitted curve in the direction sought with a large enough effect; inconclusive = small, poorly fitted or top-dose-only effect, or another doubt; inactive = no such curve, though single readings can be large; an effect the other way counts as inactive or inconclusive.

SMILES	Pf growth 96h	Pf growth 48h	HCV inhibitor	Sm TGR inh	SARS PLP yeast	HCMV inh
CC(=O)n1cc([C@@H]2C=C(C(=O)N3CCN(Cc4ccccc4)CC3)O[C@H](OCc3ccc(CO)cc3)C2)c2ccccc21	3.3µM*	0.93µM*	u	25µM*	0%	-74*
COc1ccc(N(C(=O)c2ccccc2C)S(=O)(=O)c2ccc(C)cc2)cc1	x	x	x	11%	x	-20
CCN(CC)CCOc1ccc2c(c1)C(=NO)c1cc(OCCN(CC)CC)ccc1-2	1.9µM*	6.6µM*	10µM*	-20%	1%	23
CC1CCCC1/C(=N/O)c1ccccc1 (centres undefined)	46%	21%	12%	-10%	2%	-26
CCOc1ccc(CCNC(=O)CCc2nnc3ccc(N4CCCCC4)nn23)cc1OCC	5.2µM*	u	-3%	7%	-1%	-3
O=C(COC(=O)c1ccc([N+](=O)[O-])o1)c1ccccc1	u	-2%	8%	-22%	10%	2
NC(=O)c1ccc(NC(=O)COC(=O)CCN=C2NS(=O)(=O)c3ccccc32)cc1	-20%	-5%	17%	-6%	6%	-4
CCCCNS(=O)(=O)c1ccc(NC(=O)C(Sc2ccccc2)c2ccccc2)cc1 (centres undefined)	u	10µM*	u	9%	12%	-69*
O=S(=O)(c1cccc(C(F)(F)F)c1)n1c(/C=C/c2ccccc2)nc2ccccc21	x	x	x	2%	x	-18
O=C(CSCc1ccccc1)Nc1cc([N+](=O)[O-])ccc1F	5.2µM*	-16%	-2%	1%	0%	-17
CCN(CC)CCCNC(=O)CSc1nc2c(c(C(F)(F)F)n1)CCc1ccccc1-2	12%	u	16µM*	x	0%	5
CSc1ccc(S(=O)(=O)NC2CC3CCC2C3)cc1 (centres undefined)	u	-10%	-1%	5%	-13%	-9
Cc1cc(-n2c(C)cc(C(=O)CSc3nnnn3-c3ccccc3)c2C)no1	4%[5.75 µM]	u	8.9µM*	-27%	-6%	-10
COc1cc(/C=N\NC(=O)c2ccc(-c3ccccc3)cc2)cc(OC)c1O	11%	9.3µM*	u	1%	-2%	37
COc1cc(NC(=O)Cc2ccccc2)ccc1NC(=O)c1ccco1	u	36%	u	-5%	2%	-9
O=C(N/N=C/c1cccc(Cl)c1)C(c1ccncc1)N1CCOCC1 (centres undefined)	u	18%	0%	6%	-2%	93
Cn1c(=O)oc2cc(S(=O)(=O)Nc3cccc4c3CCCC4)ccc21	u	-28%	-4%	7%	-2%	-91*
Cc1cc(OCCCCOc2ccc(S(N)(=O)=O)c(C)c2)ccc1S(N)(=O)=O	24%	-18%	u	16%	6%	-30
Cc1cc(N2CCNCC2)nc2ccccc12	u	-17%	-2%	22µM*	11%	115
CC1(C)CC(NC(=O)c2cc(S(=O)(=O)N3CCOCC3)ccc2Cl)CC(C)(C)N1	x	x	-3%	x	4%	25
Cc1c(C(=O)N2CCN(c3cccc(Cl)c3)CC2)cccc1[N+](=O)[O-]	-3%	-2%	24%	x	-1%	-2
CCCCSC(=S)NC1CCS(=O)(=O)C1 (centres undefined)	14%	u	12%	-2%	11%	-84*
Cc1nc2cc(C(F)(F)F)ccc2n1C1CCN(CC(=O)NC(C)(C)C)CC1	1%	9.3µM*	-9%	1%	-2%	-82*
COC(=O)C1=C(c2cccc(OCc3ccccc3)c2)C[C@@H]2CC[C@H]1N2C(=O)NCCc1ccc(F)cc1	u	7.4µM*	u	-4%	-3%	-20
O=C(O)CCCNC(=O)CCCn1nnc2ccccc2c1=O	22%	24%	8%	-30%	1%	-1
SMILES	Pf growth 96h	Pf growth 48h	HCV inhibitor	Sm TGR inh	SARS PLP yeast	HCMV inh
Cc1cc(N2CCCCC2)nc2ccc(NC(=O)c3ccc(Br)o3)cc12	x	x	4µM*	-26%	-3%	-9
O=C(NCc1ccccc1)c1ccc2c(c1)nc1n2CCOC1	x	x	x	-1%	x	4
NNC(=O)c1c[nH]c2ccc(OCc3ccccc3)cc12	x	x	7%	x	x	-31
CCNc1nc(OC)nc(N2CCC(Cc3ccccc3)CC2)n1	13µM*	-14%	u	1%	-11%	15
Cn1c(Sc2ccc(Cl)cc2)c(C=O)c2ccccc21	u	12µM*	10µM*	-15%	-20%	u
CC(=O)c1cn(CC(=O)Nc2cccc(C)c2C)c2ccccc12	-12%	39%	u	5%	1%	-70*
COc1ccc(CN2C(=O)C(n3ccc4ccccc43)c3cc(F)ccc32)cc1 (centres undefined)	x	x	x	x	x	14
COC(=O)c1ccccc1OCc1cccc(C)n1	16%	8%	u	1%	12%	22
O=C(COc1ncnc2ccccc12)Nc1cc([N+](=O)[O-])ccc1F	5.2µM*	3%	8%	0%	1%	0
O=C(Nc1ccc(F)cc1Cl)c1ccc2c(=O)n3c(nc2c1)CCCCC3	3.7µM*	10%	2%	3%	-16%	14
COc1ccc(C(=O)Nc2ccc3c(c2)CCCN3S(=O)(=O)c2ccc(C)cc2)cc1	x	x	x	-1%	x	-34
C=C1c2cccc(O)c2C(=O)C2C(=O)[C@]3(O)C(=O)C(C(N)=O)C(=O)[C@@H](N(C)C)[C@@H]3[C@@H](O)[C@H]12 (some centres undefined)	x	x	1%	x	17%	29
O=C(c1cccnc1)N1CCN(S(=O)(=O)c2ccc(Cl)cc2)CC1	4.1µM*	-21%	-1%	-3%	15%	29
Cc1noc(NC(=O)c2cccc(Cl)c2Cl)c1C#N	13%	0%	-24%	x	-2%	-39
CCCOC1CCCN(C(=O)c2cc(COc3ccc(F)c(F)c3)on2)C1 (centres undefined)	u	-1%	-18%	0%	-1%	61
